Where “and” joins values, the source holds several entries; their conditions need not be identical. Identical values can stand only once. Screen size: about 5,500 compounds; about 2,000 (36%) were called active. Another 18% or so got no clear call; they are omitted. Rule as the data show it: active = normalized growth mostly below about 0.91 (no sharp cut-off); inconclusive = no clear call, values can overlap the other calls; inactive = mostly above about 0.92. The list shows a part of the results.
Assay: chemical genetic growth profiling, strain panel (AID 1159580);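 also: tested at 20 µM; growth read once vehicle control cultures reached saturation at 30 °C; 1 = growth at the plate median or of vehicle wells; lower values mean less growth of the strain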
Conditions: S. cerevisiae deletion strains, growth OD

Measured: normalized growth

CCCCCCCCCCCCCCCC[N+](C)(C)C
active: locus YAL013W, strain DEP1, active compounds read low 0.0576 | locus YAL021C, strain ccr4, active compounds read low 0.0584 | locus YAL026C, strain drs2, active compounds read low 0.0563 | locus YAL030W, strain snc1, active compounds read low 0.0653 | locus YBL061C, strain skt5, active compounds read low 0.057 | locus YBR009C, strain hhf1, active compounds read low 0.06 | locus YBR021W, strain FUR4, active compounds read low 0.123 | locus YBR023C, strain chs3, active compounds read low 0.0601 | locus YBR171W, strain sec66, active compounds read low 0.0733 | locus YBR229C, strain ROT2, active compounds read low 0.0267 | locus YBR231C, strain swc5, active compounds read low 0.0573 | locus YBR279W, strain paf1, active compounds read low 0.0573 | locus YCL011C, strain gbp2, active compounds read low 0.055 | locus YCL016C, strain dcc1, active compounds read low 0.0605 | locus YCL029C, strain bik1, active compounds read low 0.0609 | locus YCL061C, strain MRC1, active compounds read low 0.0602 | locus YCL069W, strain vba3, active compounds read low 0.0611 | locus YCR088W, strain abp1, active compounds read low 0.0586 | locus YDL005C, strain med2, active compounds read low 0.0729 | locus YDL035C, strain GPR1, active compounds read low 0.0499 | locus YDL040C, strain nat1, active compounds read low 0.0563 | locus YDL074C, strain BRE1, active compounds read low 0.0802 | locus YDL101C, strain DUN1, active compounds read low 0.0512 | locus YDL134C, strain PPH21, active compounds read low 0.0552 | locus YDL185W, strain tfp1, active compounds read low 0.0826 | locus YDL192W, strain arf1, active compounds read low 0.0605 | locus YDR001C, strain nth1, active compounds read low 0.0561 | locus YDR069C, strain doa4, active compounds read low 0.0578 | locus YDR101C, strain arx1, active compounds read low 0.0591 | locus YDR137W, strain rgp1, active compounds read low 0.0808 | locus YDR150W, strain NUM1, active compounds read low 0.0572 | locus YDR159W, strain sac3, active compounds read low 0.0724 | locus YDR162C, strain NBP2, active compounds read low 0.0544 | locus YDR195W, strain ref2 0.0903 | locus YDR297W, strain sur2, active compounds read low 0.0606 | locus YDR318W, strain mcm21, active compounds read low 0.0624 | locus YDR334W, strain swr1, active compounds read low 0.0599 | locus YDR335W, strain msn5, active compounds read low 0.0601 | locus YDR388W, active compounds read low 0.0556 | locus YDR392W, strain spt3, active compounds read low 0.0767 | locus YDR502C, strain sam2, active compounds read low 0.0598 | locus YEL003W, strain gim4, active compounds read low 0.0527 | locus YEL037C, strain rad23, active compounds read low 0.0584 | locus YEL061C, strain CIN8 (second series), active compounds read low 0.0593 | locus YEL061C, strain CIN8, active compounds read low 0.0474 | locus YER015W, strain faa2, active compounds read low 0.0592 | locus YER016W, strain bim1, active compounds read low 0.0587 | locus YER110C, active compounds read low 0.0715 | locus YER111C, strain swi4, active compounds read low 0.0703 | locus YER155C, strain BEM2 (second series), active compounds read low 0.0841 | locus YER155C, strain BEM2, active compounds read low 0.0716 | locus YER167W, strain BCK2, active compounds read low 0.0534 | locus YFR010W, strain ubp6, active compounds read low 0.0598 | locus YGL078C, strain dbp3, active compounds read low 0.0583 | locus YGL086W, strain mad1, active compounds read low 0.055 | locus YGL167C, strain pmr1, active compounds read low 0.0703 | locus YGL173C, strain kem1, active compounds read low 0.0795 | locus YGL227W, strain vid30, active compounds read low 0.0598 | locus YGL240W, strain doc1, active compounds read low 0.0655 | locus YGL248W, strain PDE1, active compounds read low 0.0448 | locus YGL253W, strain hxk2, active compounds read low 0.0528 | locus YGR078C, strain PAC10, active compounds read low 0.0545 | locus YGR135W, strain pre9, active compounds read low 0.0674 | locus YGR229C, strain SMI1, active compounds read low 0.0636 | locus YGR252W, strain gcn5, active compounds read low 0.153 | locus YHR013C, strain ard1, active compounds read low 0.0817 | locus YHR027C, strain rpn1, active compounds read low 0.0592 | locus YHR030C, strain SLT2, active compounds read low 0.0556 and 0.0924 | locus YHR079C, strain IRE1 (second series), active compounds read low 0.0564 | locus YHR079C, strain IRE1, active compounds read low 0.0965 | locus YHR094C, strain hxt1, active compounds read low 0.0577 | locus YHR129C, strain ARP1, active compounds read low 0.0524 | locus YHR142W, strain chs7, active compounds read low 0.062 | locus YHR200W, strain rpn10, active compounds read low 0.0595 | locus YIL066C, strain RNR3, active compounds read low 0.0478 | locus YIL073C, strain SPO22, active compounds read low 0.0966 | locus YIL125W, strain kgd1, active compounds read low 0.0641 | locus YIR030C, strain dcg1, active compounds read low 0.0583 | locus YJL092W, strain hpr5, active compounds read low 0.0559 | locus YJL095W, strain BCK1 (second series), active compounds read low 0.0547 | locus YJL095W, strain BCK1, active compounds read low 0.049 and 0.0904 | locus YJL115W, strain asf1, active compounds read low 0.0708 | locus YJL129C, strain trk1, active compounds read low 0.0757 | locus YJL134W, strain LCB3, active compounds read low 0.0478 | locus YJL154C, strain vps35, active compounds read low 0.0607 | locus YJL164C, strain tpk1, active compounds read low 0.0535 | locus YJL166W, strain qcr8, active compounds read low 0.0568 | locus YJL168C, strain set2, active compounds read low 0.0569 | locus YJL187C, strain SWE1 (second series), active compounds read low 0.0409 | locus YJL187C, strain SWE1, active compounds read low 0.0593 | locus YJR043C, strain POL32, active compounds read low 0.0614 | locus YJR066W, strain TOR1, active compounds read low -0.00145

Reference: PubChem BioAssay AID1159580 (chemical genetic matrix, 2015)
